Most compounds without a hit are left out; they make up all but 3.8% or so of the library.
MPTP block – blocks calcium-induced mitochondrial swelling; isolated mouse mitochondria, Ca2+ swelling absorbance, 30 min; inhibition, % at 10 µM; actives 1.4% (n = 360,000);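 active = inhibition of 50% or more, scaled per plate between neutral and stimulator controls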;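 also: 0% = DMSO wells given calcium and 100% = 1 mM EGTA wells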
aDG glyco act – alpha-DG glycosylation activation | Pro5-aDG cells, alpha-DG glycosylation AlphaScreen (IIH6); 0% Pro5, 100% B10-LARGE cell signal | activation, % at 10 µM | actives 0.22% (n = 360,000) | AID 624168;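 active = activation of at least 8% versus controls, or a plate z-score of at least 8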;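 also: Pro5 are CHO cells carrying HIG-tagged alpha-DG that lacks glycosylation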
CR mimetic SO – lowers age-related superoxide in aged yeast cells; S. cerevisiae aged cells, superoxide DHE fluorescence; hits give low values; superoxide response (% of plate mean), % at 10 µM; actives 0.18% (n = 330,000); AID 2690;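 active = superoxide response under a set limit, about three screen SD below normal, cut at about 65% in these data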;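 also: yeast aged for seven days with compound at 30 °C before DHE staining; 100% = average MFI of all compound-treated wells on the plate with controls excluded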
Cardio protect – myocardial damage modulation in H9c2 cells; actives 0.63% (n = 360,000); H9c2 cardiomyocytes, H2O2 injury protection, ATPLite, 2 h; protection from H2O2 cell death, % at 20 µM;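 active = compounds giving at least 50% protection of heart cells from peroxide-induced death in the single-dose screen, raw or plate-pattern-corrected value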;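 also: 0% = DMSO wells with peroxide and 100% = DMSO wells without peroxide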
Mot1-301 SUMO – inhibitors of SUMOylation pathway: yeast Mot1-301 growth rescue; S. cerevisiae Mot1-301 growth rescue, ATP luminescence, 38.5C; percent above DMSO median, 100 means doubled; growth rescue, % at 18.8 µM; actives 1% (n = 320,000); AID 2716;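 active = every valid replicate shows activation above 250% relative to neutral control wells; inactive = the rest, any valid replicate at or below 250%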;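 also: OY570 slx delta 5 strain wells were the positive control but not used for scaling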
FAS-TE inh – FAS thioesterase (human) inhibition; actives 0.67% (n = 360,000); AID 602261; inhibition, % at 15 µM; P49327; recombinant FAS-TE, OMFH fluorogenic substrate, fluorescence endpoint;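 active = compounds whose normalised, plate-corrected inhibition of enzyme fluorescence in the single-dose primary screen is 50% or more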;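 also: 0% = DMSO with enzyme and 100% = substrate without enzyme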
MPTP counter – Rhodamine 123 counter-screen of mitochondrial pore hits. shares compounds with MPTP block. isolated mitochondria, membrane potential, Rhodamine 123 fluorescence. inhibition, % at 10 µM. actives 78% (n = 5,000); in the data active = inhibition above about 22%;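 also: 0% = DMSO vehicle and 100% = positive control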
MPTP swell DR – dose response confirmation of mitochondrial permeability transition pore inhibitors; isolated mitochondria swelling, absorbance; IC50, µM; AID 651561; shares compounds with MPTP block; actives 58% (n = 780); in the data active = IC50 below about 20 µM
MPTP counter DR – active in counter-screen for permeability transition pore inhibitors | shares compounds with MPTP block | isolated mitochondria counterscreen, fluorescence read-out | IC50, µM | actives 49% (n = 780) | AID 651564; in the data active = IC50 below about 80 µM
The depositor's hits bear a star; i = inactive; x = not tested or not shown.

SMILES | MPTP block | aDG glyco act | CR mimetic SO | Cardio protect | Mot1-301 SUMO | FAS-TE inh | MPTP counter | others
CC1(C)CC(NC(=O)c2cccc(S(=O)(=O)N(Cc3ccccc3)c3ccccc3)c2)CC(C)(C)N1 | 83* | 6.8* | 80 | -18 | -15 | -6 | -17 | MPTP swell DR=9.5*;MPTP counter DR=>80
COc1cc(NC(=O)CSc2ncnc3c2cnn3Cc2ccccc2)cc(OC)c1 | 54* | 0 | 100 | -8 | -23 | 25 | 28*
COc1ccc(NC(=O)c2[nH]c(C)c(C(C)=O)c2C)cc1S(=O)(=O)N1CCOCC1 | -4 | 0 | 95 | -2 | -1 | -1 | x
N#CCc1ccc(NC(=O)Nc2cccc(Cl)c2)cc1 | 90* | 2 | 95 | -25 | 12 | 11 | 107*
O=[N+]([O-])c1ccc(-c2cnc(SC(c3ccccc3)c3ccccc3)[nH]2)cc1 | 90* | 2 | 90 | -10 | x | 39 | 76*
CC(=O)Oc1c(I)cc(I)cc1C(=O)Nc1ccc(Cl)cc1 | 70* | 0 | 95 | -20 | 0 | 33 | 69*
CC(OC(=O)c1ccccc1Br)C(=O)Nc1nc(-c2cccc([N+](=O)[O-])c2)cs1 (stereo not given) | -6 | 1 | 103 | -2 | -8 | 5 | x
CC1=NN(c2nc(-c3ccc(Cl)cc3)cs2)C(=O)C1 | 60* | 0 | 99 | 2 | 359 | -3 | 17 | MPTP swell DR=13*;MPTP counter DR=<2.5*
O=C(Cc1coc2cc(O)ccc12)NNC(=O)c1ccc(Br)s1 | -3 | 0 | 103 | -3 | 45 | 2 | x
COc1ccc(C(=O)NCc2ccc(F)cc2)cc1S(=O)(=O)N1CCCC1 | 0 | 0 | x | 4 | x | -4 | x
COc1ccccc1N(C(=O)c1snc(C(N)=O)c1N)C(C(=O)NCc1ccccc1)c1ccc(O)cc1 (stereo not given) | 1 | 0 | x | 2 | x | 2 | x
CC(=O)Nc1ccc(S(=O)(=O)NCCC(=O)NCc2ccco2)cc1 | 0 | 0 | x | -2 | x | -6 | x
COc1cccc(NC(=O)Nc2ccc3nsnc3c2)c1 | 93* | 0 | 116 | -10 | -11 | 2 | 87*
CC1CCC(=C(C#N)C(=O)Nc2cccc(Cl)c2)CC1 (stereo not given) | 86* | 0 | 96 | -16 | 58 | 15 | 84*
COc1ccccc1N(C(=O)c1snc(C(N)=O)c1N)C(C(=O)NC1CCCC1)c1ccc2ncccc2c1 (stereo not given) | -2 | 0 | 102 | -4 | -3 | 3 | x
Cc1ccc(CC(=O)Nc2ccncc2)cc1 | 84* | 6 | 90 | -13 | 94 | -11 | 36*
COc1ccc(CCNC(=O)c2cc(-c3ccc(Cl)c(Cl)c3)oc2C)cc1 | 91* | 0 | 101 | -15 | 23 | 28 | 91*
O=C(Nc1ccccc1)Nc1nnc(CSCc2ccccc2Cl)s1 | 90* | 0 | 106 | -14 | 17 | -2 | 92*
Cc1ccc2nc(-c3ccccn3)c(N)n2c1 | 0 | 2 | x | -8 | x | -10 | x
COc1ccc(C(CNC(=O)c2oc3ccc(Br)cc3c2C)N2CCCCC2)cc1 (stereo not given) | 86* | 0 | 99 | 3 | -17 | 19 | -11 | MPTP swell DR=16*;MPTP counter DR=>80
CC[C@@H](C(=O)[C@@H](C)[C@@H](O)[C@H](C)CCc1ccc(C)c(O)c1C(=O)O)[C@H]1O[C@](CC)([C@H]2CC[C@](O)(CC)[C@H](C)O2)C[C@@H]1C | 104* | 0 | 76 | -44 | -11 | 8 | 84*
Cc1ccc(SCCNC(=S)Nc2ccc(C)c(C)c2)cc1 | 72* | 0 | 95 | -15 | 2 | 24 | 91*
